Structures are written as SMILES. Compounds without any hit were thinned out: in the full panel of roughly 83,000, 20% have a hit.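 In brief: 96-well plates, 48 h treatment, single concentration, percent growth endpoint.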 Values without a mark were called inactive. The source made the active and inactive calls. How the source made its calls: active means growth percent below 10; inactive means the rest.

Test systems include T-47D breast; BT-549 breast; MDA-MB-435 melanoma; SW-620 colon; MCF7 breast; HCT-116 colon; HCC-2998 colon; KM12 colon.
What all share (assay): NCI-60 one-dose screen, 48 h (100 = growth as untreated, 0 = no growth, -100 = all killed)
Holding throughout (conditions): 10 µM unless noted

As for `CCOc1cc2c(Cl)ncnc2c(OCC)c1OCC`, the growth is 76.3% in the experiment on T-47D breast; 75.1% with BT-549 breast; 78.5% in the experiment on MDA-MB-435 melanoma; 59.2% in the experiment on SW-620 colon; 52.4% in the experiment on MCF7 breast; 49.6% with HCT-116 colon. Besides, the growth in the experiment on HCC-2998 colon was -45.3% (active); in the experiment on KM12 colon, 71.6%.

As to `COc1ccc(-c2c(-c3cc(OC)c4c(c3)OCO4)noc2N)cc1`, the growth in the experiment on T-47D breast was 37.3%; with BT-549 breast, 20.7%; with MDA-MB-435 melanoma, -38.9% (active); in the experiment with SW-620 colon it was 21%; in the experiment with MCF7 breast, 14.2%; with HCT-116 colon it was 6.02% (active). For the same compound, the growth was 15.8% in the experiment with HCC-2998 colon and 3.59% (active) in the experiment with KM12 colon.

Consider `Cc1cc(N/N=C/c2nc(-c3ccc(Br)cc3)oc2C)c2cc(Cl)ccc2n1`, for which the growth is 95.8% with T-47D breast; 98.1% with BT-549 breast; 16.8% with MDA-MB-435 melanoma; -8.11% (active) in the experiment on SW-620 colon; -55% (active) in the experiment on MCF7 breast; -16.5% (active) in the experiment on HCT-116 colon. Further, the growth with HCC-2998 colon is 96.1%; with KM12 colon it was 84%.

Turning to `CN1CCN(Cc2ccc(NC(=O)c3cncc(C#Cc4cnc(N)c5cnccc45)c3)cc2C(F)(F)F)CC1`, the growth in the experiment on T-47D breast is 22.8%; in the experiment on BT-549 breast it was 27.4%; with MDA-MB-435 melanoma it was -9.64% (active); with SW-620 colon it was -10.9% (active); in the experiment with MCF7 breast, 25.3%; in the experiment with HCT-116 colon it was 0.743% (active). In addition, the growth in the experiment with HCC-2998 colon is 19.9%; with KM12 colon, 3.81% (active).

As for `COc1ccc(C(=O)c2cc(OC)c(OC)c(OC)c2OC)cc1O`, the growth is 44.8% in the experiment with T-47D breast; 39.8% in the experiment with BT-549 breast; -24% (active) in the experiment on MDA-MB-435 melanoma; 20.5% in the experiment with SW-620 colon; 17.5% in the experiment with MCF7 breast; 17.9% in the experiment with HCT-116 colon. Besides, the growth in the experiment with HCC-2998 colon is 58.6%; in the experiment on KM12 colon it was 20.8%.

Regarding `c1ccc(-c2nc(N3CCNCC3)c3nc(-c4ccccc4)oc3n2)cc1`, the growth in the experiment on T-47D breast is -56.6% (active); in the experiment with BT-549 breast, 97.5%; with MDA-MB-435 melanoma, -93.7% (active); in the experiment on SW-620 colon, -78.8% (active); in the experiment with MCF7 breast it was -69.2% (active); in the experiment on HCT-116 colon, -89.4% (active). Also, the values for the growth in the experiment with HCC-2998 colon and in the experiment on KM12 colon were -90.3% (active) and -86.1% (active), respectively.

Turning to `Cc1ccc2nc(-c3cc4c([nH]c5ccccc54)c(-c4ccc(F)c(F)c4)n3)[nH]c2c1`, the growth in the experiment with T-47D breast was 77.8%; in the experiment on BT-549 breast it was 83.7%; with MDA-MB-435 melanoma it was 91.3%; with SW-620 colon it was 101%; with MCF7 breast, 51.8%; in the experiment with HCT-116 colon, 15.2%. Also, the growth is 88.6% with HCC-2998 colon and 72.4% in the experiment on KM12 colon.

Regarding `Brc1cccc(-c2cc(-c3ccc4c(c3)OCCCO4)[nH]n2)c1`, the growth is 29.2% [25 µM] in the experiment with T-47D breast; 72.8% [25 µM] with BT-549 breast; -7% [25 µM] (active) with MDA-MB-435 melanoma; 31.8% [25 µM] in the experiment with SW-620 colon; 23.2% [25 µM] in the experiment on MCF7 breast; 51.4% [25 µM] in the experiment on HCT-116 colon. The growth was 75.6% [25 µM] in the experiment with HCC-2998 colon and 20% [25 µM] in the experiment with KM12 colon.

Regarding `NC1N=C(SCC(=O)N2CCN(c3cc4c(cc3F)c(=O)c(C(=O)O)cn4C3CC3)CC2)NC(=O)/C1=C/c1ccc(Cl)cc1` (configuration not stated), the growth in the experiment on T-47D breast is 97.9%; in the experiment on BT-549 breast it was 122%; in the experiment with MDA-MB-435 melanoma it was 105%; with SW-620 colon it was 104%; in the experiment on MCF7 breast, 105%; with HCT-116 colon, 101%. The growth was 109% in the experiment on HCC-2998 colon and 107% in the experiment with KM12 colon.

Take `C=C(C)[C@@H]1CC[C@]2(C(=O)O)CC[C@]3(C)[C@H](CC[C@@H]4[C@@]5(C)C[C@@H](CC#Cc6ccc(C(F)(F)F)cc6)[C@H](O)C(C)(C)[C@@H]5CC[C@]43C)[C@@H]12`: the growth in the experiment on T-47D breast was 19%; in the experiment on BT-549 breast, 36.7%; in the experiment with MDA-MB-435 melanoma it was -31.8% (active); in the experiment on SW-620 colon it was 15%; in the experiment with MCF7 breast, 8.54% (active); with HCT-116 colon it was 11.4%. The growth with HCC-2998 colon is 18.2%; in the experiment with KM12 colon, 15.3%.

As for `CCCCNC(=O)Oc1ccc(/C(=C(\C)c2ccccc2)c2ccc(OCCN(CC)CC)cc2)cc1`, the growth with T-47D breast is 40.3%; with BT-549 breast it was 72.3%; in the experiment on MDA-MB-435 melanoma, 58.7%; with SW-620 colon, 69.7%; in the experiment with MCF7 breast, 33.8%; in the experiment with HCT-116 colon, 48.1%. In addition, the growth is 82.6% in the experiment with HCC-2998 colon and 60.6% with KM12 colon.

As for `N=C(N)c1ccc(-c2ccc(-c3cncc4ccccc34)s2)cc1F`, the growth in the experiment with T-47D breast is -63.3% (active); in the experiment on BT-549 breast, 89.5%; in the experiment on MDA-MB-435 melanoma, -90.5% (active); with SW-620 colon, -62.1% (active); with MCF7 breast, -68.6% (active); in the experiment with HCT-116 colon, -87.8% (active). Further, the growth in the experiment on HCC-2998 colon was -98.2% (active); in the experiment on KM12 colon, -89.4% (active).

For the compound `Cc1c(C(=O)/C=C/c2csc3ccccc23)[n+](=O)c2ccccc2n1[O-]`, the growth was 21.5% in the experiment on T-47D breast; 20.1% with BT-549 breast; 67.7% with MDA-MB-435 melanoma; 26.3% in the experiment on SW-620 colon; 9.38% (active) with MCF7 breast; 16% in the experiment with HCT-116 colon. For the same compound, the values for the growth in the experiment on HCC-2998 colon and in the experiment with KM12 colon were 78.5% and 48.4%, respectively.

For the compound `COc1cc(-c2nn(-c3cccc(NC(=O)Nc4cccc(C(F)(F)F)c4)c3)cc2-c2ccncc2)ccc1Cl`, the growth is -4.03% (active) in the experiment on T-47D breast; -15.4% (active) in the experiment on BT-549 breast; -50% (active) in the experiment with MDA-MB-435 melanoma; 8.92% (active) in the experiment on SW-620 colon; -6.3% (active) in the experiment on MCF7 breast; 0.0611% (active) with HCT-116 colon. Moreover, the growth in the experiment with HCC-2998 colon was -18.4% (active); in the experiment on KM12 colon, -27.8% (active).

The record behind these values is PubChem BioAssay (NCI).
